Assay results from ChEMBL document CHEMBL4513146, “CO-ADD screening of Karazin Kharkiv National University (Ukraine) compounds”.
Potency and affinity values are given separately.

Tests used:
Staphylococcus aureus = details: Concentration 32 ug.mL-1;; ASSAY_TEST Inhibition of Bacterial Growth; detection method Absorption (OD600); MEDIA CAMHB; plate type 384well; NBS; CORNING #3640; time 18 hr
Escherichia coli = details: Concentration 32 ug.mL-1;; ASSAY_TEST Inhibition of Bacterial Growth; detection method Absorption (OD600); MEDIA CAMHB; plate type 384well; NBS; CORNING #3640; time 18 hr

Row | Structure (SMILES) | Inhibition (Staphylococcus aureus) [%] | Inhibition (Escherichia coli) [%]
1 | O=S(=O)(c1cccn2cnnc12)N(Cc1ccc(F)cc1)c1ccc(F)cc1 | 8.29 | -3.31
2 | COc1cccc(Oc2nccn3c(=O)n(CC(=O)NCc4ccc(SC)cc4)nc23)c1 | 10.98 | 2.64
3 | COc1ccc(NC(=O)Cn2nc3c(Oc4cccc(F)c4)nccn3c2=O)cc1 | -3.6 | -10.71
4 | C=Cc1ccc(CN(c2ccc(Cl)cc2)S(=O)(=O)c2cccn3c(C)nnc23)cc1 | 6.06 | -3.28
5 | COc1cccc(CN(c2cccc(F)c2)S(=O)(=O)c2ccc3nnc(C)n3c2)c1 | -5.28 | -2.32
6 | Cc1c(Cl)cccc1-n1ccn2c(=O)n(Cc3ccccc3Cl)nc2c1=O | -12.86 | -11.83
7 | CCc1nnc2c(S(=O)(=O)N(Cc3cc(F)cc(F)c3)c3cccc(F)c3)cccn12 | 2.06 | -5.05
8 | CCc1ccccc1NC(=O)Cn1nc2n(C)c(=O)c3c(c(-c4ccccc4)cn3C)n2c1=O | 6.44 | -11.71
9 | Cc1nnc2ccc(S(=O)(=O)N(Cc3cccc(F)c3)c3ccc(Cl)cc3)cn12 | 9.42 | -6.55
10 | COc1ccc(N(Cc2cccc(C)c2)S(=O)(=O)c2ccc3nnc(C)n3c2)cc1 | 2.37 | -2.14
11 | CCc1cccc(NC(=O)Cn2nc3nc(N4CCCCCC4)ccn3c2=O)c1 | 0.41 | -5.25
12 | COc1ccc(-c2cc3c4nn(CC(=O)NCc5ccc(Cl)cc5)c(=O)n4ccn3n2)cc1 | 12.72 | 5.93
